{"source": "PubChem BioAssay (EPA / NIEHS)", "note": "Several values for one entry are separate records, joined by “and”; a condition that tells them apart may be missing. Equal values may be shown once. More than one record can exist for a structure, and the calls need not agree. Activity calls are given as the source filed them. How the source made its calls: active means hit-call score of the fitted dose curve at least 0.9, where 1 is the maximum; inactive means score below 0.9.", "data": [{"read-out": "Epidermal growth factor receptor (EGFR), EGFR (gene 1956)", "test": "BSK_hDFCGF_EGFR: BioMAP Diversity Plus: hDFCGF Assay for Epidermal growth factor receptor (EGFR) Biomarker Activity (AID 2283057)", "settings": "primary human foreskin fibroblasts; actives raise or lower the signal", "in_short": "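Dosing human primary skin fibroblasts, then measuring surface EGFR by ELISA at 24 h, gives the endpoint; gains and losses relative to DMSO were fitted in both directions.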", "values": [{"smiles": "O=C(O)C(F)(F)C(F)(F)C(F)(F)C(F)(F)C(F)(F)C(F)(F)C(F)(F)F", "AC50": "22.4 µM (active)", "outcome": "inactive"}, {"smiles": "CNC(=O)/C=C(\\C)OP(=O)(OC)OC", "outcome": "inactive"}, {"smiles": "CC1(c2ccc(Oc3ccccc3)cc2)OC(=O)N(Nc2ccccc2)C1=O", "note": "(stereo not given)", "outcome": "inactive"}, {"smiles": "O=C(Nc1ccccc1)Nc1cnns1", "outcome": "inactive"}, {"smiles": "COP(=S)(OC)Oc1ccc([N+](=O)[O-])cc1", "outcome": "inactive"}, {"smiles": "CNC(=O)Oc1cccc(N=CN(C)C)c1", "outcome": "inactive"}, {"smiles": "CCCN(CCOc1c(Cl)cc(Cl)cc1Cl)C(=O)n1ccnc1", "outcome": "inactive"}, {"smiles": "COC(=O)c1ccccc1S(=O)(=O)NC(=O)Nc1nc(C)nc(OC)n1", "outcome": "inactive"}, {"smiles": "Cc1cc(C)nc(NC(=O)NS(=O)(=O)c2ccccc2C(=O)OC2COC2)n1", "outcome": "inactive"}, {"smiles": "CCC(C)(C)C(=O)OC1=C(c2ccc(Cl)cc2Cl)C(=O)OC12CCCCC2", "AC50": "5.45 µM (active)"}, {"smiles": "CNC(=O)Oc1ccccc1OC(C)C", "outcome": "inactive"}, {"smiles": "Clc1ccccc1-c1nnc(-c2ccccc2Cl)nn1", "outcome": "inactive"}, {"smiles": "O=C1c2ccccc2C(=O)N1SC(Cl)(Cl)Cl", "outcome": "inactive"}, {"smiles": "Cc1[nH]c(=O)n(C(C)(C)C)c(=O)c1Cl", "outcome": "inactive"}, {"smiles": "C[C@H]1[C@H](c2ccc(Cl)cc2)SC(=O)N1C(=O)NC1CCCCC1", "outcome": "inactive"}, {"smiles": "COC(=O)c1ccccc1S(=O)(=O)NC(=O)N(C)c1nc(C)nc(OC)n1", "outcome": "inactive"}, {"smiles": "CCc1ccc(C(=O)NN(C(=O)c2cc(C)cc(C)c2)C(C)(C)C)cc1", "outcome": "inactive"}, {"smiles": "CC[C@H](C)[C@H]1O[C@]2(C=C[C@@H]1C)C[C@@H]1C[C@@H](C/C=C(\\C)[C@@H](O[C@H]3C[C@H](OC)[C@@H](O[C@H]4C[C@H](OC)[C@@H](O)[C@H](C)O4)[C@H](C)O3)[C@@H](C)/C=C/C=C3\\CO[C@@H]4[C@H](O)C(C)=C[C@@H](C(=O)O1)[C@]34O)O2", "note": "(tested in a mixture with another compound)", "AC50": "5.21 µM (active)"}, {"smiles": "O=S(=O)(O)C(F)(F)C(F)(F)C(F)(F)C(F)(F)C(F)(F)C(F)(F)C(F)(F)C(F)(F)F", "AC50": "3.97 µM (active)", "outcome": "inactive"}, {"smiles": "Oc1ccc(Cl)cc1Cc1ccccc1", "AC50": "12.4 µM (active) [middle of 4 runs]", "outcome": "inactive"}, {"smiles": "COP(=S)(OC)Oc1ccc(SC)c(C)c1", "outcome": "inactive"}, {"smiles": "COC(=O)c1ccccc1CS(=O)(=O)NC(=O)Nc1nc(OC)cc(OC)n1", "outcome": "inactive"}, {"smiles": "Oc1cc(Cl)ccc1Oc1ccc(Cl)cc1Cl", "AC50": "5.45 µM (active) and 5.46 µM (active)", "outcome": "inactive"}, {"smiles": "OCCOc1ccccc1", "outcome": "inactive"}, {"smiles": "ClC1C(Cl)C(Cl)C(Cl)C(Cl)C1Cl", "note": "(stereo not given)", "outcome": "inactive"}, {"smiles": "CC(C)N(C(=O)COc1nnc(C(F)(F)F)s1)c1ccc(F)cc1", "outcome": "inactive"}]}]}
